According to PubChem BioAssay (NCI):
Compounds without any hit were thinned out: in the full panel of roughly 83,000, 20% have a hit.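 How to read the values: 0–100, growth inhibition (40 = 60% inhibited); 0, no net growth; -100 to 0, cell death (-40 = 40% of starting cells died; -100 = all dead).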 A number with no mark means an inactive call. Calls of active or inactive are those of the source. The calls were made as follows: active = growth percent below 10; inactive = the rest.

Assays:
Test in all cases: NCI-60 one-dose screen, 48 h (100 = growth as untreated, 0 = no growth, -100 = all killed)
Settings in all cases: 10 µM unless noted
[1] = test system: HCT-15 colon
[2] = test system: HT29 colon
[3] = test system: SNB-75 CNS
[4] = test system: SNB-19 CNS
[5] = test system: U251 CNS
[6] = test system: PC-3 prostate
[7] = test system: SK-MEL-5 melanoma
[8] = test system: UACC-62 melanoma
[9] = test system: LOX IMVI melanoma
[10] = test system: SK-MEL-28 melanoma

Structure (SMILES) | growth [1] | growth [2] | growth [3] | growth [4] | growth [5] | growth [6] | growth [7] | growth [8] | growth [9] | growth [10]
Cc1ccc(S(=O)(=O)n2cc(-c3csc(-c4cn(C)c5ncccc45)n3)c3ccccc32)cc1 | 35.8% | 19.3% | 45.8% | 85% | 51.9% | 44.8% | 39.4% | 58.1% | 51.2% | 58.8%
COc1ccc2nc3cc(Cl)ccc3c(N3CCN(c4nccc(Nc5ccccc5)n4)CC3)c2c1 | 33.8% | 54% | 52.8% | 85.2% | 58.5% | 55.9% | 80.4% | 78.9% | 44.3% | 83.5%
CCN(CC)C12CCCCC1(C)C(C#N)(C#N)C(C#N)=C(N)O2 (stereo not given) | 106% | 101% | 92.1% | 106% | 103% | 115% | 116% | 90.8% | 98.9% | 99.3%
C[C@@]1(N2C(=O)OC[C@@H]2c2ccccc2)C(=O)N([C@H](CC(=O)N2CCC(N3CCCCC3)CC2)C(=O)NCc2cccc(C(F)(F)F)c2)[C@@H]1/C=C/c1ccccc1 | 19% | -3.04% (active) | 66.3% | 74.1% | 38.4% | 52.8% | -93% (active) | 24.6% | -50.1% (active) | -45.2% (active)
O=C1CC(c2nc3ccccc3[nH]2)CN1C1CCCCC1 (stereo not given) | 105% | 102% | 90.1% | 110% | 99.7% | 93.3% | 101% | 104% | 93.9% | 112%
CCCCCCCCCCCCCC(=O)C(C)N (stereo not given) | 3.51% (active) | 13.8% | 34.1% | 77.5% | 18.2% | 3.08% (active) | 90.3% | -71.1% (active) | -79.6% (active) | 73.9%
CC/C=C\C[C@H](F)C/C=C1/C(=O)C=C[C@@H]1C/C=C\CCCC(=O)O | 29.4% | 29.5% | 81.4% | 63.5% | 19.2% | 55% | 15.5% | 27.5% | -42.6% (active) | 46.7%
CN(C)CCCC(=O)Nc1ccc(Cn2nnc3c2C(=O)c2nnn(Cc4ccc(NC(=O)CCCN(C)C)cc4)c2C3=O)cc1 | 94.5% | 10.5% | -94.9% (active) | 82.7% | 90.2% | 88.1% | 50.3% | 75.7% | 6.92% (active) | 56.5%
CS(CCCCN=C=S)=NC(=O)c1c(F)c(F)c(F)c(F)c1F (stereo not given) | 37.3% | 57.6% | 74.3% | 91.9% | 80.3% | 95.8% | 96.1% | 51.9% | 28.3% | 85.9%
CCCC(=O)Oc1ccc(/C(=C(/CC)Cc2ccccc2)c2ccc(OCCN3CCCC3)cc2)cc1 | 41.8% | 16.5% | 62.5% | 94.2% | 49% | 70% | 66.2% | 23.7% | 25.2% | -19.8% (active)
CC[n+]1ccc2c(c1)C(=O)c1nccc3c1c-2nc1ccccc13 | 48.5% | 10% | -75.2% (active) | -70.5% (active) | -60% (active) | 3.26% (active) | -28.3% (active) | -57.7% (active) | -3.96% (active) | 1.07% (active)
Nc1ccc2c(c1)C(=O)NC2=O | 98.5% | 90.7% | 75.8% | 93.5% | 96% | 121% | 105% | 89.7% | 97.8% | 99.8%
CNCc1cccc2c1OCCOCCOCCN(C)S(=O)(=O)c1ccc(cc1)-c1cnc(N)c(n1)C(=O)N2 | 11.4% | 13.2% | 33.2% | 93.3% | 12.8% | 54.1% | 82.5% | 29.4% | -16% (active) | 68%
C[C@@H]1CCC2=C(CCC[C@]2(C)C(=O)O)[C@@]1(C)CCc1ccoc1 | 102% | 86.9% | 95.7% | 92.9% | 85.4% | 87.4% | 95.4% | 85.3% | 98.4% | 115%
COc1cnc2c(c1)C(=O)c1c-2n(CCCN2CCCC2)c(=O)c2cc([N+](=O)[O-])ccc12 | 20.3% | -59.4% (active) | -3.27% (active) | 19.8% | -64.8% (active) | 15.6% | -96.8% (active) | -67.5% (active) | -82.3% (active) | 29.3%
CC(=O)N1CC(Nc2ccc(OC(F)(F)F)cc2)=CC1=O | 30.8% | 7.79% (active) | 9.15% (active) | 42.3% | 28.6% | 30.6% | 21.2% | 39.1% | 43.7% | 56.5%
C/C(=C(/c1ccc(O)cc1)c1ccc(OCCN(C)C)cc1)c1ccccc1 | 73.9% | 22.1% | 53.4% | 96.1% | 70.5% | 80.3% | 75.1% | 36.8% | 82.8% | 45.3%
Cc1ccc(Nc2nc(N)nc(Nc3ccc4ccccc4c3)n2)cc1 | 29.3% | 11.2% | 25% | 61.7% | 17.7% | 32.7% | 47.7% | 18.4% | 38.2% | 62%
COc1ccccc1N1CCN(CCn2c(=O)c3c(c4ccccc4n3C)n(C)c2=O)CC1 | 101% | 68.3% | 107% | 95.2% | 84.2% | 84.4% | 95.8% | 92.4% | 96.3% | 115%
COCCCNc1nc(NC(=O)c2ccc(F)cc2C)cc(-c2cccnc2)n1 | 109% | 105% | 91.7% | 89.9% | 87.6% | 95.9% | 104% | 85.7% | 112% | 107%
O=C(CO[N+](=O)[O-])Nc1ccc(C(=O)/C=C/c2ccc3c(c2)OCO3)cc1 | 76.7% | 30.1% | 86.3% | 104% | 57.3% | 61.4% | 90.8% | 96% | 21.5% | 104%
COc1ccc(/C(=C/c2ccc3ccccc3c2)c2nn[nH]n2)cc1OC | 31.1% | 5.54% (active) | -7.45% (active) | 51.1% | 14.3% | 18.6% | 23.5% | 21.5% | 37.6% | 56.6%
C=C1CCC2C3(C)COC(c4ccc(SC)cc4)OC3CCC2(C)C1C/C=C1/C(=O)OCC1O (stereo not given) | 68.7% | 34.4% | 73% | 109% | 60.7% | 57.6% | 65.3% | 66.3% | 23.3% | 104%
Clc1ccc(-c2nnc(COc3ccccc3Cl)o2)cc1 | 81% | 71% | 2.45% (active) | 86.7% | 60.3% | 89.1% | 91.4% | 79.7% | 81.5% | 85.1%
CC/C=C\C[C@H](O)C/C=C1/C(=O)C=C[C@@H]1C/C=C\CCCC(=O)NC(C)C | -33.9% (active) | -29.6% (active) | 68% | 31.8% | 2.26% (active) | 16.4% | -69.8% (active) | -61% (active) | -46.9% (active) | 4.94% (active)
C=C1CCC2C3(C)COC(c4ccccc4Br)OC3CCC2(C)C1C/C=C1/C(=O)OCC1OC(C)=O (stereo not given) | -36.2% (active) | -46.2% (active) | -25.3% (active) | 102% | -95.9% (active) | -17.1% (active) | -57.1% (active) | -18.4% (active) | -92% (active) | -52.9% (active)
O=C(NCc1cccc(C(F)(F)F)c1)[C@H](CCC(=O)N1CCN(C2CCCCC2)CC1)N1C(=O)[C@@H](N2C(=O)OC[C@@H]2c2ccccc2)[C@H]1/C(Cl)=C/c1ccccc1 | 31.8% | 2.23% (active) | 58.5% | 39.4% | 28.1% | 21.7% | -59.5% (active) | 60.3% | 19.9% | 18.6%
